Records with an inconclusive call do not appear. The source made the active and inactive calls. Unless noted, the call rests on the fitted dose curve.
Assays:
[1] = qHTS for Inhibitors of the Functional Ribonucleoprotein Complex (vRNP) of Lassa (LASV) Arenavirus: LASV Primary Screen - GLuc reporter signal (AID 1347082; calls by dose curve; tested in HEK293 reporter line; further: nearly all actives have a fitted effect of over 60% in size)
[2] = qHTS for Inhibitors of the Functional Ribonucleoprotein Complex (vRNP) of Lassa (LASV) Arenavirus: Viability assay - alamar blue signal for LASV Primary Screen (AID 1347083; calls by dose curve; tested in HEK293 reporter line; further: nearly all actives have a fitted effect of over 80% in size)
[3] = qHTS for Inhibitors of the Functional Ribonucleoprotein Complex (vRNP) of Lymphocytic Choriomeningitis Arenaviruses (LCMV): Viability assay - alamar blue signal for LCMV Primary Screen (AID 1347085; calls by dose curve; tested in HEK293 reporter line; further: nearly all actives have a fitted effect of over 80% in size)
[4] = molecular target: Nucleoprotein (Lymphocytic choriomeningitis virus (strain Armstrong)) (UniProt P09992); assay: qHTS for Inhibitors of the Functional Ribonucleoprotein Complex (vRNP) of Lymphocytic Choriomeningitis Arenaviruses (LCMV): LCMV Primary Screen - GLuc reporter signal (AID 1347086); further: nearly all actives have a fitted effect of over 70% in size

Measured: Potency
Further: series mostly up to about 57 µM.

Nucleoprotein (Lymphocytic choriomeningitis virus (strain Armstrong)), sequence (P09992 whole entry, looked up): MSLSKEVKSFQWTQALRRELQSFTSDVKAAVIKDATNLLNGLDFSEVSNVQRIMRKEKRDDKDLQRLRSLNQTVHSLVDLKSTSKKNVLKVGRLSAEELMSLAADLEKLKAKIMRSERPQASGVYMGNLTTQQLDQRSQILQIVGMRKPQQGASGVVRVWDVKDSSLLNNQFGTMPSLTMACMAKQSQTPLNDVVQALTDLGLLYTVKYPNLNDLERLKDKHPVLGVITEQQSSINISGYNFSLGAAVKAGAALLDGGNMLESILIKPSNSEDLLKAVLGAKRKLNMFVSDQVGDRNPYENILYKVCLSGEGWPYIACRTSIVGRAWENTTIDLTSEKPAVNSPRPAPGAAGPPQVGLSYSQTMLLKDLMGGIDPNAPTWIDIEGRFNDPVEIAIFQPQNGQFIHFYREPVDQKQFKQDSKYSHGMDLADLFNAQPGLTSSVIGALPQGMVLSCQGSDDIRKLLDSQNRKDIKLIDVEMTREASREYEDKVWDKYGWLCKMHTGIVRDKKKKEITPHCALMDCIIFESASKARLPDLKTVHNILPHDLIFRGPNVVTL

CN(Cc1cc(Br)cc(Br)c1N)C1CCCCC1
inactive: all assays above

CN(C)CC[C@@H](c1ccc(Cl)cc1)c1ccccn1
inactive: all assays above

CC(C)(C)C(=O)OCOC(=O)C1N2C(=O)CC2S(=O)(=O)C1(C)C (stereo not given)
inactive: all assays above

CC(=O)OC[C@H]1O[C@@](COC(C)=O)(O[C@H]2O[C@H](COC(C)=O)[C@@H](OC(C)=O)[C@H](OC(C)=O)[C@H]2OC(C)=O)[C@@H](OC(C)=O)[C@@H]1OC(C)=O
inactive: all assays above

CC(C(O)c1ccc(O)cc1)N1CCC(Cc2ccccc2)CC1 (stereo not given)
inactive: all assays above

O=C(NCCc1c[nH]c2ccccc12)c1cccnc1
inactive: all assays above

CCCc1nc(C)c2c(=O)[nH]c(-c3cc(S(=O)(=O)N4CCN(CC)CC4)ccc3OCC)nn12
inactive: all assays above

CCCn1cnc2c1c(=O)n(CCCCC(C)=O)c(=O)n2C
inactive: all assays above

CC1=C(CC(=O)O)c2cc(F)ccc2/C1=C\c1ccc(S(C)=O)cc1 (stereo not given)
inactive: all assays above

C[C@@H](CN(C)C)CN1c2ccccc2Sc2ccccc21
inactive: all assays above

CCN(CC)C(=O)c1cccc(C)c1
inactive: all assays above

O=C(NC1CCN(CCc2c[nH]c3ccccc23)CC1)c1ccccc1
inactive: all assays above

FC(F)(F)C(Cl)Br (stereo not given)
inactive: all assays above

C[C@@H]1CCN(C(=O)[C@H](CCCN=C(N)N)NS(=O)(=O)c2cccc3c2NC[C@H](C)C3)[C@@H](C(=O)O)C1
inactive: all assays above

CCOCCn1c(N2CCCN(C)CC2)nc2ccccc21
inactive: all assays above

CC(=O)OCC(=O)NCCCOc1cccc(CN2CCCCC2)c1
inactive: all assays above

C[C@@H]1C[C@H]2[C@@H]3C[C@H](F)C4=CC(=O)C(Cl)=C[C@]4(C)[C@@]3(F)[C@@H](O)C[C@]2(C)[C@@]1(O)C(=O)CO
inactive: all assays above

COc1ccccc1N1CCN(CC(O)COc2cccc3ccccc23)CC1 (stereo not given)
inactive: all assays above

CN(C)[C@@H](CCOc1cccc2ccccc12)c1ccccc1
inactive: all assays above

Cc1ccc(=O)n(-c2ccccc2)c1
inactive: all assays above

Cc1nnc(C(=O)NC(C)(C)c2nc(C(=O)NCc3ccc(F)cc3)c(O)c(=O)n2C)o1
inactive: all assays above

O=C(O)c1cn(-c2ccc(F)cc2)c2cc(N3CCNCC3)c(F)cc2c1=O
inactive: all assays above

NCCNc1cccc2ccccc12
inactive: all assays above

CN(C)CCN(Cc1ccccc1)c1ccccn1
inactive: all assays above

CCCCC(=O)O[C@]1(C(=O)CO)CC[C@H]2[C@@H]3CCC4=CC(=O)CC[C@]4(C)[C@H]3[C@@H](O)C[C@@]21C
inactive: all assays above

C[N+]1(CC2COC(c3ccccc3)(C3CCCCC3)O2)CCCCC1 (stereo not given)
inactive: all assays above

CS(=O)(=O)c1ccc(-c2cn3ccccc3n2)cc1
inactive: all assays above

CC1(C)[C@@H]2CC[C@@]1(C)C(=O)C2
inactive: all assays above

CC(=O)NC(Cc1ccccc1)C(=O)O (stereo not given)
inactive: all assays above

CCCCCC1Nc2cc(C(F)(F)F)c(S(N)(=O)=O)cc2S(=O)(=O)N1 (stereo not given)
inactive: all assays above

CC1(C)CCC(C)(C)c2cc(NC(=O)c3ccc(C(=O)O)cc3)ccc21
inactive: all assays above

O=C1c2ccccc2S(=O)(=O)N1CCCCN1CCN(c2ncccn2)CC1
inactive: all assays above

CC(=O)N1C[C@H](O)C[C@H]1C(=O)O
inactive: all assays above

O=C(CCCN1CCC(O)(c2ccc(Br)cc2)CC1)c1ccc(F)cc1
inactive: all assays above

CCCCN1CCCC[C@H]1C(=O)Nc1c(C)cccc1C
inactive: all assays above

C[C@H]1C[C@H]2[C@@H]3CCC4=CC(=O)C=C[C@]4(C)[C@@]3(Cl)[C@@H](O)C[C@]2(C)[C@@]1(O)C(=O)CO
inactive: all assays above

C[C@]12CCC(=O)C=C1CC[C@@H]1[C@@H]2[C@@H](O)C[C@@]2(C)[C@H]1CC[C@]2(O)C(=O)CO
inactive: all assays above

O=C1CC2(CCCC2)CC(=O)N1CCCCN1CCN(c2ncccn2)CC1
inactive: all assays above

Cc1ccc(O)cc1
inactive: all assays above

CC(C(=O)O)c1ccc2c(c1)Cc1cccnc1O2 (stereo not given)
inactive: all assays above

C[C@H](N)C(=O)N[C@@H](C)C(=O)NC1[C@H]2CN(c3nc4c(cc3F)c(=O)c(C(=O)O)cn4-c3ccc(F)cc3F)C[C@@H]12 (stereo not given in full)
inactive: all assays above

CCN(CC)CCOC(=O)C(Cc1cccc2ccccc12)CC1CCCO1 (stereo not given)
inactive: all assays above

CSc1ccc(C(=O)c2[nH]c(=O)[nH]c2C)cc1
inactive: all assays above

CN(C)CCOC1=Cc2ccccc2Sc2ccc(Cl)cc21
inactive: all assays above

Oc1ccc(C(O)CNCCCCCCNCC(O)c2ccc(O)c(O)c2)cc1O (stereo not given)
inactive: all assays above

CC1(C)OC(=O)Nc2ccc(Br)cc21
inactive: all assays above

Nc1ccc(C(=O)N2CC3CC(CN(Cc4ccccc4)C3)C2)cc1
inactive: all assays above

CC1CCCCN1CCCOC(=O)c1ccc(OC2CCCCC2)cc1 (stereo not given)
inactive: all assays above

O=C1NC2CCCCN2C12CCN(CCCN1c3ccccc3CCc3ccc(Cl)cc31)CC2 (stereo not given)
inactive: all assays above

Cc1[nH]c(=O)c(C#N)cc1-c1ccc2nccn2c1
inactive: all assays above

CNC(=O)c1c(I)c(NC(=O)CCCCC(=O)Nc2c(I)c(C(=O)O)c(I)c(C(=O)NC)c2I)c(I)c(C(=O)O)c1I
inactive: all assays above

CNC(=O)c1cnn(-c2nc(N)c3ncn([C@@H]4O[C@H](CO)[C@@H](O)[C@H]4O)c3n2)c1
inactive: all assays above

CCN(CC)CC(=O)Nc1c(C)cccc1C
inactive: all assays above

CNC(=O)Oc1ccc2c(c1)[C@]1(C)CCN(C)[C@@H]1N2C
inactive: all assays above

CC(=O)CCC(=O)O
inactive: all assays above

CCC(=O)c1ccc2c(c1)N(CCCN(C)C)c1ccccc1S2
inactive: all assays above

NC(=O)c1ncn([C@@H]2O[C@H](CO)[C@@H](O)[C@H]2O)c1N
inactive: all assays above

CCC(=O)Nc1ccc(O)cc1
inactive: all assays above

Cc1ccc2c(Cl)cc(Cl)c(O)c2n1
inactive: all assays above

CCOC(=O)c1ccc(OC(=O)CCCCCN=C(N)N)cc1
inactive: all assays above

Reference: PubChem BioAssay (NCATS)
